Consider one molecule from the supplement of paper PMC8728848.

This is one part of a sample in which the strongest signals are shown more often than they occur.

Holding throughout (experiment): glycan array binding signal (z-score within array); higher = stronger binding
What all share (settings): glycan notation: IUPAC condensed, linker removed

The target in assay [1] is Gal6S(b1-4)Glc6S. An outline of the steps:
(§1)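 The binding signal is a Z-score computed within each array and averaged over linkers. Arrays of the same protein sequence at different concentrations or buffers were also averaged together. Data originate from 3228 arrays in the Consortium for Functional Glycomics database, kept only where the protein sequence was available.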

Assay [2] concerns the target Gal6S(b1-4)GlcNAc6S. An outline of the steps: as §1
The target in assay [3] is GalNAc(b1-4)GlcNAc(b1-2)Man(a1-3)[GalNAc(b1-4)GlcNAc(b1-2)Man(a1-6)]Man(b1-4)GlcNAc(b1-4)GlcNAc. An outline of the steps:
as §1

Assay [4] addresses GlcA(b1-3)GlcNAc. An outline of the steps: as §1
Assay [5] addresses GlcNAc(a1-4)Gal(b1-4)GlcNAc. Put shortly: as §1
The target in assay [6] is GlcNAc(b1-2)Gal(b1-3)GalNAc. Put shortly: as §1
The target of assay [7] is GlcNAc(b1-6)Gal(b1-4)GlcNAc. Put shortly: as §1
In assay [8] the target is Man(a1-2)Man(a1-2)Man(a1-6)[Man(a1-3)]Man. Put shortly: as §1
In assay [9] the target is Man(a1-3)[Man(a1-6)]Man(a1-6)[Man(a1-3)]Man. An outline of the steps:
as §1

In assay [10] the target is Neu5Ac(a2-3)Gal(b1-3)GlcNAc(b1-3)Gal(b1-3)GlcNAc. Put shortly:
as §1

Assay [11] concerns the target Neu5Ac(a2-3)Gal(b1-3)GlcNAc(b1-3)Gal(b1-4)GlcNAc. An outline of the steps: as §1
The target of assay [12] is Neu5Ac(a2-3)Gal(b1-3)[Neu5Ac(a2-6)]GlcNAc(b1-3)[Fuc(a1-3)[Gal(b1-4)]GlcNAc(b1-6)]Gal(b1-4)Glc. An outline of the steps: as §1
Assay [13] addresses Neu5Ac(a2-3)Gal(b1-4)GlcNAc(b1-2)Man. Put shortly: as §1
In assay [14] the target is Neu5Ac(a2-3)Gal(b1-4)GlcNAc(b1-3)Gal(b1-4)GlcNAc(b1-3)GalNAc. Put shortly: as §1
Assay [15] deals with Neu5Ac(a2-3)Gal(b1-4)GlcNAc(b1-3)[Neu5Ac(a2-3)Gal(b1-4)GlcNAc(b1-6)]GalNAc. Put shortly:
as §1

Assay [16] addresses Neu5Ac(a2-3)Gal(b1-4)[Fuc(a1-3)]GlcNAc(b1-3)GalNAc. An outline of the steps:
as §1

Assay [17] concerns the target Neu5Ac(a2-6)Gal(b1-4)GlcNAc(b1-2)Man. An outline of the steps: as §1
Assay [18] deals with Neu5Ac(a2-6)Gal(b1-4)GlcNAc(b1-2)Man(a1-3)[Gal(b1-4)GlcNAc(b1-2)Man(a1-6)]Man(b1-4)GlcNAc(b1-4)GlcNAc. An outline of the steps: as §1
In assay [19] the target is Neu5Ac(a2-6)Gal(b1-4)GlcNAc(b1-3)Gal(b1-4)GlcNAc. An outline of the steps:
as §1

Assay [20] addresses Neu5Ac(a2-6)Gal(b1-4)GlcNAc(b1-3)Gal(b1-4)GlcNAc(b1-2)Man(a1-3)[Neu5Ac(a2-6)Gal(b1-4)GlcNAc(b1-3)Gal(b1-4)GlcNAc(b1-2)Man(a1-6)]GalNAc. Put shortly:
as §1

The target of assay [21] is Neu5Ac(a2-6)Gal(b1-4)GlcNAc(b1-3)Gal(b1-4)GlcNAc(b1-3)Gal(b1-4)GlcNAc(b1-2)Man(a1-3)[Neu5Ac(a2-6)Gal(b1-4)GlcNAc(b1-3)Gal(b1-4)GlcNAc(b1-3)Gal(b1-4)GlcNAc(b1-2)Man(a1-6)]GalNAc. An outline of the steps: as §1
Assay [22] has as its target Neu5Ac(a2-6)Gal(b1-4)GlcNAc(b1-3)Gal(b1-4)[Fuc(a1-3)]GlcNAc(b1-3)Gal(b1-4)[Fuc(a1-3)]GlcNAc. An outline of the steps:
as §1

Assay [23] concerns the target Neu5Ac9Ac(a2-3)Gal(b1-3)GlcNAc. Put shortly:
as §1

B1: Epa21 (Candida glabrata) (protein)
chain: MGSSHHHHHHSSGLVPRGSHMASTPNIESHPQGCSPVDTSGIKPGLKMDLYRFPITPPGTGCWSWDWLTVTPDFPRSGYWKWPKIAEVDGVVGPLHLDSGHPTCDPLTSVLPHGFNYLQSITTTNFTMVLHGYFVPKQSGKYTFEFKADDALLLNLGAGNAFSCCDYNNSQYNQGEYLAYAIWSKNNQTATLYLEKGIYYPIRVFYHNRCCGAYMDVVYYFNDSPIPNRDFSGLLFSIPDSDSCDANI
Take B1: the “glycan array binding signal (z-score)” value is 2.89 in [1]; 3.19 in assay [2]; 0.288 in [3]; 0.14 in assay [4]; -0.35 in assay [5]; -0.466 in assay [6]. The “glycan array binding signal (z-score)” value in assay [7] was 0.013; in [8], -0.531; in [9], -0.026; in assay [10], -0.487; in [11], -0.39; in [12] it was -0.237. Moreover, the “glycan array binding signal (z-score)” value is 2.68 in assay [13]; 3.03 in [14]; 0.888 in assay [15]; 1.87 in assay [16]; -0.212 in [17]; -0.438 in assay [18]. Besides, the “glycan array binding signal (z-score)” value in assay [19] was -0.589; in assay [20], 2.55; in [21] it was 5.42; in [22], -0.189; in assay [23], -0.318.
